Experimental data as given in PubChem BioAssay AID1159580 (chemical genetic matrix, 2015).
The whole screen tested about 5,500 compounds, of which about 2,000 (36%) were called active. Inconclusive results (about 18%) are left out. Rule as the data show it: active = normalized growth mostly below about 0.91 (no sharp cut-off); inconclusive = no clear call, values can overlap the other calls; inactive = mostly above about 0.92. Some of the results follow.

Experiment: chemical genetic growth profiling, strain panel (AID 1159580);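 also: tested at 20 µM; growth read once vehicle control cultures reached saturation at 30 °C; 1 = growth at the plate median or of vehicle wells; lower values mean less growth of the strain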
Conditions: S. cerevisiae deletion strains, growth OD

Measured: normalized growth

CC1=NN(c2ccccc2)C(=O)C1
active: locus YDR318W, strain mcm21, hits give low values 0.904 | locus YDR392W, strain spt3, hits give low values 0.609 | locus YIL125W, strain kgd1, hits give low values 0.93
inactive: locus YAL021C, strain ccr4, hits give low values 0.982 | locus YAL026C, strain drs2, hits give low values 0.959 | locus YAL030W, strain snc1, hits give low values 0.998 | locus YBL061C, strain skt5, hits give low values 0.987 | locus YBR009C, strain hhf1, hits give low values 0.936 | locus YBR021W, strain FUR4, hits give low values 0.993 | locus YBR023C, strain chs3, hits give low values 0.983 | locus YBR171W, strain sec66, hits give low values 0.994 | locus YBR229C, strain ROT2, hits give low values 0.978 | locus YBR231C, strain swc5, hits give low values 0.979 | locus YBR279W, strain paf1, hits give low values 0.979 | locus YCL011C, strain gbp2, hits give low values 0.98 | locus YCL016C, strain dcc1, hits give low values 0.965 | locus YCL029C, strain bik1, hits give low values 0.982 | locus YCL061C, strain MRC1, hits give low values 0.985 | locus YCL069W, strain vba3, hits give low values 0.986 | locus YCR088W, strain abp1, hits give low values 0.993 | locus YDL005C, strain med2, hits give low values 0.975 | locus YDL035C, strain GPR1, hits give low values 0.955 | locus YDL040C, strain nat1, hits give low values 0.978 | locus YDL074C, strain BRE1, hits give low values 0.912 | locus YDL101C, strain DUN1, hits give low values 0.957 | locus YDL134C, strain PPH21, hits give low values 0.971 | locus YDL185W, strain tfp1, hits give low values 0.976 | locus YDL192W, strain arf1, hits give low values 0.918 | locus YDR001C, strain nth1, hits give low values 0.994 | locus YDR069C, strain doa4, hits give low values 0.969 | locus YDR101C, strain arx1, hits give low values 1.01 | locus YDR137W, strain rgp1, hits give low values 0.899 | locus YDR159W, strain sac3, hits give low values 0.957 | locus YDR162C, strain NBP2, hits give low values 0.925 | locus YDR195W, strain ref2 1 | locus YDR297W, strain sur2, hits give low values 0.983 | locus YDR334W, strain swr1, hits give low values 0.992 | locus YDR335W, strain msn5, hits give low values 0.99 | locus YDR388W, hits give low values 0.958 | locus YDR502C, strain sam2, hits give low values 0.934 | locus YEL003W, strain gim4, hits give low values 0.97 | locus YEL037C, strain rad23, hits give low values 0.994 | locus YEL061C, strain CIN8 (second series), hits give low values 0.988 | locus YEL061C, strain CIN8, hits give low values 0.992 | locus YER015W, strain faa2, hits give low values 0.987 | locus YER016W, strain bim1, hits give low values 0.99 | locus YER110C, hits give low values 0.98 | locus YER111C, strain swi4, hits give low values 0.989 | locus YER155C, strain BEM2 (second series), hits give low values 0.917 | locus YER155C, strain BEM2, hits give low values 0.991 | locus YER167W, strain BCK2, hits give low values 0.952 | locus YFR010W, strain ubp6, hits give low values 0.983 | locus YGL078C, strain dbp3, hits give low values 0.98 | locus YGL086W, strain mad1, hits give low values 0.955 | locus YGL167C, strain pmr1, hits give low values 0.982 | locus YGL173C, strain kem1, hits give low values 0.974 | locus YGL227W, strain vid30, hits give low values 0.995 | locus YGL240W, strain doc1, hits give low values 0.952 | locus YGL248W, strain PDE1, hits give low values 0.963 | locus YGL253W, strain hxk2, hits give low values 0.976 | locus YGR135W, strain pre9, hits give low values 0.914 | locus YGR252W, strain gcn5, hits give low values 0.867 | locus YHR013C, strain ard1, hits give low values 0.881 | locus YHR027C, strain rpn1, hits give low values 0.985 | locus YHR030C, strain SLT2, hits give low values 0.987 | locus YHR079C, strain IRE1 (second series), hits give low values 0.981 | locus YHR094C, strain hxt1, hits give low values 0.982 | locus YHR129C, strain ARP1, hits give low values 0.972 | locus YHR142W, strain chs7, hits give low values 0.972 | locus YHR200W, strain rpn10, hits give low values 0.975 | locus YIL066C, strain RNR3, hits give low values 0.929 | locus YIL073C, strain SPO22, hits give low values 0.898 | locus YIR030C, strain dcg1, hits give low values 0.978 | locus YJL092W, strain hpr5, hits give low values 0.985 | locus YJL095W, strain BCK1 (second series), hits give low values 0.983 | locus YJL095W, strain BCK1, hits give low values 0.935 | locus YJL115W, strain asf1, hits give low values 0.983 | locus YJL129C, strain trk1, hits give low values 0.985 | locus YJL134W, strain LCB3, hits give low values 0.981 | locus YJL154C, strain vps35, hits give low values 0.997 | locus YJL164C, strain tpk1, hits give low values 0.973 | locus YJL166W, strain qcr8, hits give low values 0.949 | locus YJL168C, strain set2, hits give low values 0.993 | locus YJL187C, strain SWE1 (second series), hits give low values 0.986 | locus YJL187C, strain SWE1, hits give low values 0.983 | locus YJR043C, strain POL32, hits give low values 0.998
